Experimental findings from PubChem BioAssay AID1745847 (National Center for Advancing Translational Sciences (NCATS), 2022) are described below.

Out of some 2,100 compounds screened, about 670 (32%) were called active. Not shown: some 50% with an inconclusive outcome. The call rests on the fitted dose curve; in most records, active means well fitted inhibition curve with a large enough effect; inconclusive means small, poorly fitted or top-dose-only effect; inactive means no such curve, though single readings can be large or run the other way. Some of the results follow.
On the % scale 0 is the no-effect control and ±100 the full control effect; potency means the concentration at half of the fitted maximal effect.

This assay can be described thus: CMV-Luciferase Counterscreen for Inhibitors of ATXN expression. Further: nearly all actives have a fitted effect of over 55% in size. The conditions noted are these: HEK-293 CMV-luciferase reporter, luminescence, 24 h; series mostly up to 57.5 µM.
Regarding `Cn1c(=O)c2c(nc(CN3CCN(Cc4ccccc4)CC3)n2Cc2ccc(Cl)cc2)n(C)c1=O`, the Potency is 17.8 µM (active).
Consider `Cc1ccc(OCC(=O)N2CCN(c3nnc(-c4ccc(C)cc4)c4ccccc34)CC2)cc1`, for which the Potency was 2.24 µM (active).
As to `Cc1ccc(CN2CC(C(=O)Nc3ncc(C)s3)CC2=O)cc1` (stereo not drawn), the activity change, negative = inhibition is 242% [at 11.4 µM] (inactive).
For `N#Cc1ccc(/C=C\c2nccc3c2[nH]c2ccccc23)cc1`, the activity change, negative = inhibition is -24% [at 11.4 µM] (inactive).
For the compound `ClC(Cl)(Cl)c1nc2ccccc2n2nncc12`, the activity change, negative = inhibition was -25.9% [at 11.4 µM] (inactive).
For `CN1CCN(c2ccc(S(=O)(=O)N3CCCCC3)cc2NC(=O)/C=C/c2ccc(Cl)c([N+](=O)[O-])c2)CC1`, the activity change, negative = inhibition is -27% [at 11.4 µM] (inactive).
For `O=C(CN1CCCC1)N/N=C/c1c(O)ccc2ccccc12`, the Potency was 1.78 µM (active).
On to `C=CCc1cccc(/C=N/NC(=O)C(C)Nc2ccc(C)cc2)c1O` (stereo not drawn), for which the Potency is 10 µM (active).
On the same count and under the same terms, to `Cn1nccc1C(=O)N1CCCC(C(=O)c2cccc3ccccc23)C1` (stereo not drawn) belongs “inactive”; to `Cc1cccc(OCC(=O)NCC(=O)N/N=C/c2cc(Br)cc(Br)c2O)c1`, 5.01 µM (active).
Take `O=C(Nc1ccc(N2CCOCC2)c(Cl)c1)c1c(F)c(F)c(F)c(F)c1F`: the activity change, negative = inhibition is 29.5% [at 11.4 µM] (inactive).
As for `Cn1c(CCc2nc3ccccc3[nH]2)nnc1SCC#N`, the Potency result is “inactive”.
Regarding `CC(=O)Oc1c(Br)cc(N(C(C)=O)S(=O)(=O)c2ccccc2)c2ccccc12`, the Potency was 15.8 µM (active).
Turning to `CCc1ccc(NC(=O)C2CCN(S(=O)(=O)c3ccc4c(c3)CC(C)N4C(C)=O)CC2)cc1` (stereo not drawn), the Potency was 3.16 µM (active).
For the compound `Cn1c(SCC(=O)N/N=C/c2ccc([N+](=O)[O-])s2)nnc1-c1ccc(Cl)cc1`, the Potency was 15.8 µM (active).
As to `COc1ccccc1-c1cc2nc(-c3ccccc3)cc(N3CCN(C(=O)c4ccoc4)CC3)n2n1`, the Potency was 7.94 µM (active).
For the compound `Cc1cc(C(=O)CN2C(=O)c3ccccc3S2(=O)=O)c(C)n1C(C)C`, the Potency was 0.562 µM (active).
Still for that read-out and setting: to `CCCOCc1ccc(O)c2ncccc12` belongs 20 µM (active).
Same read-out and setting: then `CC(=O)N/N=C/c1cc(C(C)(C)C)cc(/C=N/NC(C)=O)c1O`, with 3.16 µM (active).
For the compound `Cc1ccc(Sc2nnc(Cc3ccccc3)c3ccccc23)cc1`, the Potency entry was “inactive”.
With `COc1ccc(CNC(=O)CSc2nc(-c3ccccc3)cc(-c3cccs3)c2C#N)cc1`, the activity change, negative = inhibition is 16% [at 11.4 µM] (inactive).
For `CC1CC(C)C[N+](=C2C=C(N3CCCC3)CC(C)(C)C2)C1` (stereo not drawn), the Potency is 0.794 µM (active).
On the same count and under the same terms, to `Cc1c(N=C2C=CC(=O)c3ccccc32)c(=O)n(-c2ccccc2)n1C` belongs 31.6 µM (active); to `CCN(CC)c1ccc(/C=C/c2cccc[n+]2C)c(OC)c1`, 2 µM (active).
As to `COc1cccc(/C=N/NC(=O)c2ccc(-c3ccccc3)cc2)c1O`, the Potency was 2 µM (active).
`CN(CC(=O)NCc1ccc(F)cc1)CC(=O)Nc1ccc(Cl)c(C(F)(F)F)c1`: the Potency is 17.8 µM (active).
On to `CCN1CCN(C(c2ccc(C(F)(F)F)cc2)c2ccc3cccnc3c2O)CC1` (stereo not drawn), for which the Potency is 14.1 µM (active).
On the same count and under the same terms, to `O=[N+]([O-])c1c(Nc2ccccn2)cc(Cl)c2nonc12` belongs 11.2 µM (active); to `CC1(C)c2[nH]c3ccccc3c2C[C@H]2C(=O)N(Cc3ccccc3F)C(=O)N21`, 17.8 µM (active).
For `CCCCOc1ccc(NC2=NC3(CCCC3)N=C(N)N2)cc1`, the Potency entry is “inactive”.
For the compound `Cc1nnc(SCC(N)=O)n1CC1CCCO1` (stereo not drawn), the Potency entry is “inactive”.
For `Cc1cc(C(=O)N/N=C/c2cc(Br)cc(Br)c2OC(=O)c2cccc(F)c2)n[nH]1`, the Potency was 4.47 µM (active).
Take `CN(C)CCNC(=O)c1cccc(-c2cnc3c(NC=O)cc(-c4cccs4)cn23)c1`: the Potency result was “inactive”.
As to `CCOC(=O)COc1ccc(Br)cc1/C=C/c1[nH]c(=O)[nH]c(=O)c1[N+](=O)[O-]`, the activity change, negative = inhibition is 3.24% [at 11.4 µM] (inactive).
As to `CCn1c2ccccc2c2cc(NC(=O)COC(=O)c3ccccc3F)ccc21`, the activity change, negative = inhibition is 9.52% [at 11.4 µM] (inactive).
With `O=C(CN1CCOCC1)N/N=C/c1c(O)ccc2ccccc12`, the Potency was 8.91 µM (active).
Regarding `CN[C@H]1C[C@H]2c3[nH]c4ccc(-c5ccc(OC)cc5)cc4c3CCN2C(=O)[C@H]1[C@H](C)O`, the Potency was 3.55 µM (active).
The same measure, in the same setting: to `COc1cccc(/C=N/NC(=O)c2c(C)nc3ccc(Cl)cn23)c1O` belongs 1.41 µM (active); to `CC(=O)c1cccc(-c2csc3ncnc(Sc4nnnn4C)c23)c1`, 8.91 µM (active).
With `O=C(N/N=C/c1c(O)n(Cc2ccccc2)c(=O)c2ccccc12)c1cccnc1`, the Potency is 12.6 µM (active).
Take `Cc1[nH]c(=O)c(C(=O)/C=C/c2ccccc2)c2c1CCCC2`: the Potency is 8.91 µM (active).
Consider `CCN1CCS/C1=C\C=C\C1=[N+](CC)CCS1`, for which the Potency is 3.98 µM (active).
The same measure, in the same setting: then `CC[C@H]1CN2CCc3cc(OC)c(OC)cc3[C@@H]2C[C@@H]1C[C@H]1NCCc2cc(OC)c(OC)cc21`, with 0.0794 µM (active).
On to `Cc1cc(C)cc(NC(=O)CCC(=O)Nc2cc(C)on2)c1`, for which the activity change, negative = inhibition was 165% [at 11.4 µM] (inactive).
For `COc1ccccc1CNc1nc(NCc2ccc(NC(C)=O)cc2)c2sccc2n1`, the activity change, negative = inhibition was -22.7% [at 11.4 µM] (inactive).
Turning to `Cc1ccc(Cl)cc1N1CCN(C(=O)CCS(=O)(=O)c2ccc3c(c2)NC(=O)CO3)CC1`, the Potency is 14.1 µM (active).
Same read-out and setting: to `O=C(CSc1ccc2c(c1)OCCO2)Nc1ccc(Cl)cn1` belongs “inactive”; to `CCCC(=O)NC(c1ccccc1)c1ccc2cccnc2c1O` (stereo not drawn), 2.24 µM (active); to `C/C(=N\OCC(=O)N/N=C/c1ccccc1O)c1cccs1`, 12.6 µM (active).
As for `CCCCSc1nc(C)cc(SCC(=O)N/N=C/c2cccc(OC)c2O)n1`, the Potency is 1 µM (active).
For `CCCc1cc(=O)[nH]c(-n2[nH]c3c(c2=O)CCCC3)n1`, the Potency was 12.6 µM (active).
The same measure, in the same setting: then `CC(=O)Oc1ccc(C23c4ccccc4C2(OC(C)=O)c2cc(OC(C)=O)ccc23)cc1` (stereo not drawn), with 25.1 µM (active).
Turning to `O=C(Nc1nc(-c2ccccc2)cs1)c1ccccc1NS(=O)(=O)c1ccc(F)cc1`, the Potency was 1 µM (active).
Regarding `COc1ccc(-c2n(CC(=O)OC3CC(C)CCC3C(C)C)c3ccccc3[n+]2C)cc1` (stereo not drawn), the Potency was 3.16 µM (active).
Take `COc1ccc(O)c(/C=N/NC(=O)CCC(=O)Nc2cccc(C)c2)c1`: the Potency is 10 µM (active).
On the same count and under the same terms, to `Clc1ccc(-c2cc(C3CCNCC3)[nH]n2)c(Cl)c1` belongs “inactive”; to `Cn1nnnc1Sc1ncnc2scc(-c3cccs3)c12`, 11.2 µM (active).
`CN(C)C(=O)c1cccc(-c2cnc3c(NC=O)cc(-c4ccccc4N(C)C)cn23)c1`: the activity change, negative = inhibition was -27.7% [at 11.4 µM] (inactive).
Turning to `CN1CCC[C@H]1CCNc1ccc2c(=O)c3ccccc3n(C)c2c1`, the Potency entry is “inactive”.
In the case of `CC(C)=C1SC(N2CCN(c3ccc(C)c(Cl)c3)CC2)=NC1=O`, the activity change, negative = inhibition is 103% [at 11.4 µM] (inactive).
Consider `CC(C)(C)c1nnc(N/N=C/c2ccccc2O)n(N)c1=O`, for which the Potency was 1.26 µM (active).
Still for that read-out and setting: then `Cc1[nH]n2c(=O)cc(C(C)(C)C)nc2c1-c1ccccc1`, with 3.55 µM (active); and `O=C(N/N=C(\Cc1ncc[nH]1)c1ccccc1)c1cccnc1`, with 3.98 µM (active).
Same read-out and setting: to `CCCCOc1ccc(C(=O)NNC(=S)NC(=O)CC)cc1` belongs 2.51 µM (active); to `CN(C)c1ccc(NC(=O)Nc2nc(C(N)C3CCCCC3)cs2)cc1` (stereo not drawn), “inactive”.
In the case of `Cc1cc(C)cc(NS(=O)(=O)c2ccc3c(c2)c(=O)n(C)c(=O)n3C)c1`, the Potency is 11.2 µM (active).
Still for that read-out and setting: to `O=C(Cc1coc2cc3c(cc12)CCC3)OCC(=O)N1CCCC1=O` belongs 15.8 µM (active).
On the same count and under the same terms, to `S=C(Nc1ccccc1)Nc1ccc(OCc2ccc(Cl)cc2Cl)cc1` belongs 3.55 µM (active); to `Cc1ccc(C)c(/C=C/C(=O)c2ccccc(=O)c2O)c1`, “inactive”; to `Nc1c2ccccc2nc2ccccc12`, 4.47 µM (active).
The same measure, in the same setting: then `COc1cc(CNCc2ccncc2)cc(Br)c1OCc1ccccc1F`, with 2 µM (active).
On to `Cn1c(NCCN2CCCC2)nc2cc(-c3ccsc3)sc2c1=O`, for which the Potency entry is “inactive”.
Consider `CC(=O)Oc1ccc(N(C(C)=O)S(=O)(=O)c2cccs2)c2ccccc12`, for which the Potency was 25.1 µM (active).
The same measure, in the same setting: then `COc1cc(C#Cc2c(-c3cncn3C)n(C)c3ccc(-c4cnc(OC)nc4)cc23)cc(OC)c1`, with 3.55 µM (active).
For the compound `CC(=O)Nc1cc(-c2ccc(C(=O)NC3CC3)cc2)cn2c(-c3cccc(C(C)=O)c3)cnc12`, the Potency result was “inactive”.
`CCOc1ccc(OCC)c(NC(=O)Nc2ccc3c(c2)N(C)C(=O)CS3)c1`: the Potency was 22.4 µM (active).
Still for that read-out and setting: then `CCN(CC)CCNc1ccc(CO)c2sc3ccccc3c(=O)c12`, with 17.8 µM (active); and `Cc1[nH]c(-c2ccc(F)cc2)cc1C(=O)N1CCN(c2ccc(Cl)cc2)CC1`, with 22.4 µM (active); and `c1ccc2c(c1)c1c(c3ccccc32)CN2CCCC2C1` (stereo not drawn), with “inactive”.
For the compound `O=C(CSc1n[nH]c(-c2ccccn2)n1)Nc1ccccc1`, the Potency is 7.94 µM (active).
Consider `COc1cc(/C=C/C(O)=C/C(=O)/C=C/c2ccc(O)cc2)ccc1O`, for which the activity change, negative = inhibition was -3.01% [at 11.4 µM] (inactive).
`Cc1cc(C)cc(C(=O)N(NC(=O)Nc2ccc(Cl)cc2)C(C)(C)C)c1`: the Potency was 22.4 µM (active).
`COc1ccc(CC(=O)N/N=C(\C)c2ccccn2)cc1`: the Potency is 8.91 µM (active).
With `O=C(CN1C(=O)c2ccccc2S1(=O)=O)c1ccc(O)c(O)c1`, the Potency was 0.794 µM (active).
Consider `Cc1nnc(SC(C)C(=O)Nc2ccc(Cl)cn2)n1Cc1ccccc1` (stereo not drawn), for which the Potency result is “inactive”.
On to `NC(Cc1ccc(F)cc1)c1csc(Nc2cc(NCc3ccco3)ncn2)n1` (stereo not drawn), for which the activity change, negative = inhibition was 0.881% [at 11.4 µM] (inactive).
Consider `CCOC(=O)c1c(NC(=O)COC(=O)Cn2cnc3ccccc32)sc(C)c1C`, for which the Potency entry was “inactive”.
Consider `CN(C)CCNc1ncnc2c1sc1nc(N3CCOCC3)c3c(c12)CC(C)(C)SC3`, for which the Potency result is “inactive”.
